9 molecules from PubChem BioAssay (NCATS) can be followed below.

Where “and” joins values, the source holds several entries; their conditions need not be identical. Equal values may be shown once. Inconclusive results are not listed. Where a structure was tested more than once in an assay, its records may differ in their call. Calls of active or inactive are those of the source. Unless noted, calls follow the shape of the dose curve; as a rule, active = well fitted curve in the direction sought with a large enough effect; inconclusive = small, poorly fitted or top-dose-only effect, or another doubt; inactive = no such curve, though single readings can be large; an effect the other way counts as inactive or inconclusive.

Test [1] can be described thus: High-throughput drug toxicity screening in the BPDCN cell line Gen2.2 (AID 1224824; call rule not given here;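 also: cells exposed to compounds for 48 h before reading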). The following applies: Gen2.2 BPDCN cells; at 45.8 µM (top of the series) unless noted. The procedure, abridged: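 Gen2.2 cells, 500 per well in phenol red-free RPMI with 10% FBS, exposed to compounds 48 h at 37 C, 5% CO2; viability by CellTiter-Glo luminescence. Percent activity scaled to DMSO (100%) and 9.2 uM bortezomib final (0%).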

The nature of test [2]: High-throughput drug toxicity screening in the BPDCN cell line Cal-1 (AID 1224825; call rule not given here). The settings on record: Cal-1 BPDCN cell viability, qHTS; at 45.8 µM (top of the series) unless noted. The procedure, abridged:
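500 Cal-1 cells/well, RPMI + glutamine + 10% FBS (phenol red-free); cpd added by pin tool; 48 h, 37C, 5% CO2; CTG 15 min RT, lumi read. Normalised: DMSO 100%, bortezomib 9.2 uM 0%.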
A general note: qHTS replaces the single test concentration by a dilution series.

Test [3] is described as follows: qHTS assay for measurement of the activity of small molecule inhibitors on Zika virus induced Caspase-3 activity in human iPSC derived neural progenitor cells (hNPCs) (AID 1224857). Also: % of control where 0% means no effect; nearly all actives have a fitted effect of over 65% in size. The essentials:
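After overnight (16–20 h) culture at 350 cells/well, hNPCs get compound, then ZIKV 2 FFU/cell one hour later. Six hours on, Caspase-Glo 3/7 is added and luminescence measured.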

Test [4] can be described thus: qHTS assay for measurement of the activity of small molecule inhibitors on Zika virus induced Caspase-3 activity in human astrocytoma cells (AID 1224859).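 Also: plate controls were ZIKV-infected untreated cells for no effect and uninfected cells for full effect.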 The essentials: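 Inhibition of Zika-induced caspase-3/7 activity: SNB-19 cells, 1 h compound pretreatment, ZIKV 2 FFU/cell for 6 h at 37 C, Caspase-Glo luminescence read-out.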
The nature of test [5]: qHTS Screen of the MIPE 4.0 Collection Against Ewings Sarcoma (RDES) (AID 1259252). Also: nearly all actives have a fitted effect of over 35% in size. Also: potency is read from the fitted curve at half-maximal effect. The essentials: (§1)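 CellTiter-Glo luminescence after 48 h compound exposure (titration) gave viability; percent activity used DMSO-treated cells as no inhibition and medium-only wells as full inhibition. Cells grown in RPMI/5% FBS, dosed 4 h post-seeding.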
Test [6] can be described thus: qHTS Screen of the MIPE 4.0 Collection Against Ewings Sarcoma (TC71) (AID 1259253). Also: nearly all actives have a fitted effect of over 40% in size. Also: potency is read from the fitted curve at half-maximal effect. The procedure, abridged:
as §1

Test [7] in a line: qHTS Screen of the MIPE 4.0 Collection Against Ewings Sarcoma (EW8) (AID 1259255). Also: nearly all actives have a fitted effect of over 35% in size. Also: potency is read from the fitted curve at half-maximal effect.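 As to viability: 100% = DMSO-treated cells and 0% = medium-only wells without cells.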 The essentials:
as §1

The nature of test [8]: qHTS Screen of the MIPE 4.0 Collection Against Ewings Sarcoma (TC32) (AID 1259256). Also: nearly all actives have a fitted effect of over 45% in size. Also: potency is read from the fitted curve at half-maximal effect. The procedure, abridged:
as §1

Test [9] can be described thus: P-glycoprotein substrates identified in KB-3-1 adenocarcinoma cell line, qHTS therapeutic library screen (AID 1346986). Also: nearly all actives have a fitted effect of over 60% in size. The following applies: KB-3-1 parental cells viability, CellTiter-Glo, 72 h; at 44.5 µM (top of the series). The procedure, abridged: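 Cells seeded 500/well in DMEM/10% FCS; compounds pinned in dose-response; 72 h incubation; CellTiter-Glo added, 5 min, luminescence. KB-8-5-11 run ±tariquidar to test reversal of P-gp resistance.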

A short description of test [10]: P-glycoprotein substrates identified in KB-8-5-11 adenocarcinoma cell line, qHTS therapeutic library screen (AID 1346987). Also: nearly all actives have a fitted effect of over 65% in size. Also: potency is read from the fitted curve at half-maximal effect. The procedure, abridged: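 Steps: plate 500 KB-8-5-11 cells/well in DMEM + 10% FCS (colchicine removed); pin compounds in dose-response; incubate 72 h, 37 degree C, 5% CO2; add CellTiter-Glo, 5 min; read luminescence.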
Test [11] is described as follows: qHTS assay to identify small molecule inhibitors of chordoma cells - UCH-2 (AID 1259356). Also: % is scaled to controls: 0 for no effect and ±100 for the full control effect.
A short description of test [12]: qHTS assay to identify small molecule inhibitors of chordoma cells - UCH-1 (AID 1259355). Also: % is scaled to controls: 0 for no effect and ±100 for the full control effect; nearly all actives have a fitted effect of over 55% in size. The procedure, abridged: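 Seed 800 cells per well; incubate overnight at 37 C, 5% CO2. Add test compounds (15 concentrations), then the auranofin–topoisomerase-agent combination. Incubate 48hr, add CellTiter-Glo, wait 30min, read luminescence.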
Test [13] has as its target Atrial natriuretic peptide receptor 1 (Homo sapiens) (UniProt P16066). The experiment in a line: Natriuretic polypeptide receptor (hNpr1) antagonism - Pilot screen (AID 1347049; calls by dose curve;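 also: agonist-evoked cGMP luminescence read 20 min after hNppA addition; % is scaled to controls: 0 for no effect and ±100 for the full control effect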). The essentials:
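Readout is cGMP-driven firefly luciferase luminescence in HEK293 cells carrying hNpr1 and a PDE5-domain GloSensor, read before and 20 min after 0.1 nM hNppA stimulation. Cells had 2% substrate reagent for 2 h and test compound for 30 min.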

The target in test [14] is Atrial natriuretic peptide receptor 2 (Homo sapiens) (UniProt P20594). The experiment in a line: Natriuretic polypeptide receptor (hNpr2) antagonism - Pilot subtype selectivity assay (AID 1347050; calls by dose curve; also: % is scaled to controls: 0 for no effect and ±100 for the full control effect). The essentials:
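Pilot selectivity screen against hNpr2: HEK293 cGMP-sensor cells are treated with LOPAC1280 compounds, then with hNppC peptide at 1 nM final. The cGMP-driven luminescence change over 20 min at room temperature is the read-out.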

Sequence of Atrial natriuretic peptide receptor 1 (Homo sapiens) (P16066 whole entry, looked up): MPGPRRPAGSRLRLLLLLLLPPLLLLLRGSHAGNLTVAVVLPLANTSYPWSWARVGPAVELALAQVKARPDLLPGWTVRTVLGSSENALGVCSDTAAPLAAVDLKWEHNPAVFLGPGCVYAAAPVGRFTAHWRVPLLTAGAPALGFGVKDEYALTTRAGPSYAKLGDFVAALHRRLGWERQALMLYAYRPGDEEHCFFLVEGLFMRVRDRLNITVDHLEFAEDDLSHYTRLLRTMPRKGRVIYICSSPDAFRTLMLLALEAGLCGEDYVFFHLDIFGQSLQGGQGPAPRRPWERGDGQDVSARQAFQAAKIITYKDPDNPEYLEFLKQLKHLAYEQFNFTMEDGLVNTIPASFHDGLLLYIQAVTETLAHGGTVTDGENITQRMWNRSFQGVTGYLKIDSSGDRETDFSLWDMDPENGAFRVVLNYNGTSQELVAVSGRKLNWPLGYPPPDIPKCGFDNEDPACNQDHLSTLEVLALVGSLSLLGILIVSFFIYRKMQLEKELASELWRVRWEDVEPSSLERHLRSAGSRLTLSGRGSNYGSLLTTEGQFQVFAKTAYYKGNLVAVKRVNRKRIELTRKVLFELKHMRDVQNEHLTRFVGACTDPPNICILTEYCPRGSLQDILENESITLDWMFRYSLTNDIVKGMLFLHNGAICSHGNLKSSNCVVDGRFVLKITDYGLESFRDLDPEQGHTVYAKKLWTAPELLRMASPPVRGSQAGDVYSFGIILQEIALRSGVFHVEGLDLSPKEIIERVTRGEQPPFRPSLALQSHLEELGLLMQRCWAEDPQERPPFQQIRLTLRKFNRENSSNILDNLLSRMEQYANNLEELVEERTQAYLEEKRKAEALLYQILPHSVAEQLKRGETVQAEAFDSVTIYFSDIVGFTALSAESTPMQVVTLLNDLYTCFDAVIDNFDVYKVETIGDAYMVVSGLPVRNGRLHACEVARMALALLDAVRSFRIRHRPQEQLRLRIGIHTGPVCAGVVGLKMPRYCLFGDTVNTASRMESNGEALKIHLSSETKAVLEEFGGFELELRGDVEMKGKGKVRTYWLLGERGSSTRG
Sequence of Atrial natriuretic peptide receptor 2 (Homo sapiens) (P20594 whole entry, looked up): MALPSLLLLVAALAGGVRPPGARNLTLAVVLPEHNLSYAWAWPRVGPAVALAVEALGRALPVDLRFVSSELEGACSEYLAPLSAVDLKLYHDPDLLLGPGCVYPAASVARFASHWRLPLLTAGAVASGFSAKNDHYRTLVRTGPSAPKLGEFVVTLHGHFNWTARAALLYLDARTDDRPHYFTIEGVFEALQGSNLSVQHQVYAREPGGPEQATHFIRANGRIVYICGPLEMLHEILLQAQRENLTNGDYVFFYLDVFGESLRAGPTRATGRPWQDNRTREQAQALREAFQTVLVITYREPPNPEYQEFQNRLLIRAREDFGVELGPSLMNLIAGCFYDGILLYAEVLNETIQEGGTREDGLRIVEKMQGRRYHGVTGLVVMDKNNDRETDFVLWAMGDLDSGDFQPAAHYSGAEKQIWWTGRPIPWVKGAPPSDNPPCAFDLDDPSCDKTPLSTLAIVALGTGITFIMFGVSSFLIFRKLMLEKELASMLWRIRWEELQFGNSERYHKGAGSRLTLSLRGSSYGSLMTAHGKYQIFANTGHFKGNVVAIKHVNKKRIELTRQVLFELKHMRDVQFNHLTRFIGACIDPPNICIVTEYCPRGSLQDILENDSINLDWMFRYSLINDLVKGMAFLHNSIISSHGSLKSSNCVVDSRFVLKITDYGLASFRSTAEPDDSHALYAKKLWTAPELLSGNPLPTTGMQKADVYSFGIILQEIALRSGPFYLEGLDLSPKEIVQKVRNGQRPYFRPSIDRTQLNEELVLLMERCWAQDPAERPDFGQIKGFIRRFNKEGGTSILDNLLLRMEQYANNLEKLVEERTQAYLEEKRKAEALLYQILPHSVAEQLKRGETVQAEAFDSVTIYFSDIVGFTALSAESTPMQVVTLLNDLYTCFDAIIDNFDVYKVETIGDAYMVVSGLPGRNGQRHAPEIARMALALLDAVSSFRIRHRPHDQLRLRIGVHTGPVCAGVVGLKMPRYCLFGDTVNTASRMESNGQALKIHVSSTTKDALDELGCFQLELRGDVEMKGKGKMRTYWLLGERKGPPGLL

Regarding `O=C(O)CCn1c2c(c3ccccc31)C[C@H](NS(=O)(=O)c1ccc(F)cc1)CC2`, in [1], the cell viability, % of control (lower = more cytotoxic) stood at 124%. Further, in [2], the viability (% of control) is 118%. Moreover, the Potency entry in test [3], in [4], in [5], in test [6], in [7] and in test [8] was “inactive” each time. Moreover, the Potency entry in test [10] is “inactive”. Further, in test [9], the outcome was inactive.
Regarding `CCC(=O)O[C@]1(C(=O)CCl)[C@@H](C)C[C@H]2[C@@H]3CCC4=CC(=O)C=C[C@]4(C)[C@@]3(F)[C@@H](O)C[C@@]21C`, in test [1], the cell viability, % of control (lower = more cytotoxic) was found to be 44.1%. Also, the viability (% of control) in test [2] was 47.1%. Also, the Potency entry in test [3], in test [4], in test [5], in [6], in test [7] and in test [8] was “inactive” throughout. Also, the Potency entry in test [11] and in test [10] was “inactive” in each case.
Regarding `COc1cc(NCc2ccc3nc(N)nc(N)c3c2C)cc(OC)c1OC`, the cell viability, % of control (lower = more cytotoxic) in test [1] was 8.74%. In addition, the viability (% of control) in [2] came out at 3.95%. The Potency entry in [3], in [4] and in test [11] was “inactive” throughout. In addition, the Potency was 3.32 µM (active) in [5]; 0.833 µM (active) in test [6]; 1.32 µM (active) in test [7]; 0.833 µM (active) in test [8]; “inactive and 5.8 µM (active)” in test [10].
In the case of `C[C@@H](CN1CC(=O)NC(=O)C1)N1CC(=O)NC(=O)C1`, the cell viability, % of control (lower = more cytotoxic) in test [1] was found to be 147%. The viability (% of control) in [2] stood at 14.7%. The Potency entry in test [3], in [4], in [5], in test [6], in test [8] and in test [12] was “inactive” each time. The Potency entry in test [11] is “inactive”. Further, the Potency in test [7] is 18.7 µM (active); in test [10] it was “inactive and 18.7 µM (active)”.
In the case of `NC(=O)c1cccc(N)c1`, the cell viability, % of control (lower = more cytotoxic) in test [1] is 84.2%. For the same molecule, in [2], the viability (% of control) was 109%. Also, the Potency result in test [3], in [4], in [5], in [6], in test [7] and in test [8] was “inactive” throughout. The Potency entry in test [10], in test [13] and in [14] was “inactive” each time. For the same molecule, the outcome in [9] was inactive.
In the case of `CCC(=O)O[C@]1(C(=O)SCF)[C@H](C)C[C@H]2[C@@H]3C[C@H](F)C4=CC(=O)C=C[C@]4(C)[C@@]3(F)[C@@H](O)C[C@@]21C`, the cell viability, % of control (lower = more cytotoxic) in test [1] amounted to 84.3%. Besides, the viability (% of control) in test [2] turned out to be 52.2%. Moreover, the Potency entry in [3], in test [4], in test [6], in test [7], in [8] and in test [12] was “inactive” throughout. For the same molecule, the Potency result in [10] is “inactive”. Besides, the Potency in test [5] is 16.6 µM (active). The outcome in [9] was inactive.
`NC(=O)c1cccnc1`: the cell viability, % of control (lower = more cytotoxic) in test [1] was determined as 114%. Also, the viability (% of control) in [2] came out at 101%. The Potency result in test [3], in test [4], in test [5], in test [6], in test [7] and in test [8] was “inactive” throughout.
`CC(C)(C)NC(=O)[C@H]1CC[C@H]2[C@@H]3CC[C@H]4NC(=O)C=C[C@]4(C)[C@H]3CC[C@]12C`: the cell viability, % of control (lower = more cytotoxic) in test [1] turned out to be 25.5%. The viability (% of control) in test [2] worked out at 4.87%. Besides, the Potency entry in test [3], in [4], in test [12] and in test [10] was “inactive” in each case. The Potency is 1.05 µM (active) in [5], 1.32 µM (active) in test [6], 5.9 µM (active) in [7] and 3.72 µM (active) in [8].
Consider `CN(CCOc1ccc(CC2SC(=O)NC2=O)cc1)c1ccccn1` (configuration not stated), for which the cell viability, % of control (lower = more cytotoxic) in test [1] came out at 101%. Also, the viability (% of control) in [2] was found to be 107%. The Potency result in [3], in [4], in test [7], in [8], in test [12] and in test [10] was “inactive” in each case. Also, the Potency in test [5] was 6.62 µM (active); in [6] it was 10.5 µM (active).
